Pf Dd2 growth = qHTS Primary assay for Inhibitors of Plasmodium falciparum Dd2 growth in vitro. 120,000 tested, 4.3% active. Potency, µM (top dose mostly 28.9 µM), for the others: at the highest dose activity, negative = inhibition, actives largely listed as inhibitors. AID 1347417, 2020. P. falciparum Dd2 growth, SYBR Green, 72 h; active means well fitted inhibition curve with a large enough effect;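 further: plate controls were DMSO vehicle for no effect and reference drug for full effect; nearly all actives have a fitted effect of over 65% in size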
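Infected erythrocytes (Dd2, 0.3% parasitemia, 2.5% hematocrit final) are added to compound in RPMI-1640/Albumax II medium, grown 72 h at 37C in low oxygen, then lysed with saponin/Triton-X containing SYBR Green and read by fluorescence.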
The depositor's hits bear a star; i = inactive; [ ] = dose if it differs, or a comment. Shown is part of a subset that was picked to be rich in hits. Potency means the concentration at half of the fitted maximal effect.

SMILES	Pf Dd2 growth
Cn1ccnc1CN1CCN(C(=O)[C@H]2CNC[C@H](C(=O)N3CCOCC3)C2)CC1	0%
CCC1(C(=O)NCc2ccc(OC(C)C)cc2)CCCCC(=O)N1 (stereo not given)	-9%
COc1ccc(OC)c(NC(=O)c2ccc3c(Cl)c4c(nc3c2)CCCC4)c1	-5%
COc1ccc(NC(=O)Cn2c(=O)n(-c3ccc(F)cc3)c(=O)c3c2cc(C)n3C)cc1OC	4%
COc1ccc(Cl)cc1NC(=O)CN1C(=O)NC2(CCCCC2)C1=O	i
Cc1cccnc1CNC[C@H]1O[C@@H]2C[C@@H](CC(=O)NC(C)C)O[C@@H]2[C@@H]1O	i
Cc1ccc(NC(=O)N2CCN(c3nnnn3-c3cccc(C(C)C)c3)CC2)cc1F	11µM*
COCCn1c(C)cnc1CC1CCCN(C(=O)C2(c3ccc(OC)cc3)CC2)C1 (stereo not given)	-8%
CC(=O)c1ccc(N2CCN(c3ncnc4c3cnn4-c3cc(Cl)ccc3C)CC2)cc1	11µM*
CCOC(=O)c1c(C)[nH]c(C)c1S(=O)(=O)N(C)CC(=O)Nc1cccc(Cl)c1C	-7%
COc1ccccc1NC(=O)CN1C(=O)CSc2ccc(S(=O)(=O)N3CCCC3)cc21	-16%
O=C(Nc1ccc2c(N3CCCCC3)ncnc2c1)c1ccc(F)c(F)c1	2µM*
O=C(C1CC1)N1CCC2(CC1)CC(N1CCCC1)CCO2 (stereo not given)	9%
Cc1nc(CCNc2nc(-c3ccccn3)nc3c2c(C)nn3C)no1	i
Cc1noc(C)c1-c1cnc(Nc2ccc(CN3CCN(C)CC3)cc2)c2c1CCO2	5.6µM*
CN(C1CCc2ccccc21)[S+](=O)([O-])c1cccc(C(F)(F)F)c1 (stereo not given)	-14%
Cc1ccc(-c2nnc(Nc3ccccc3O)c3ccccc23)cc1	-24%
Cc1cnc(CC2CCCN(C(=O)c3cccnc3)C2)n1Cc1ccc(F)cc1 (stereo not given)	i
Cc1ccc(C2=Nc3ccccc3N(CC(=O)NCc3ccccc3Cl)C(=O)C2)cc1C	11µM*
COc1cccc(-c2[nH]cnc2-c2ccccc2)c1OCCCn1ccnc1	3.2µM*
COc1ccc(NC(=O)c2ccc3c(c2)OCCN(CCC(F)(F)F)C3)c(F)c1	-23%[44.1 µM]
O=C(c1ccc(Cl)nc1)N1CCN(c2nc3ncccc3o2)CC1	1%
CCN1CCN(C(c2ccccc2Cl)c2c(O)cc(C)n(Cc3ccco3)c2=O)CC1 (stereo not given)	10%
Cc1cccc(C(=O)N2C[C@@H](Oc3ccccc3)C[C@H]2C(=O)N2CCOCC2)c1	7%
Cn1cc(CN2CCNc3cc(Nc4ccccc4)ncc3C2)cn1	i
SMILES	Pf Dd2 growth
CC(=O)N1CCC(C(=O)N2CCC(N3CC(OCC4CC4)C34CCOCC4)CC2)CC1 (stereo not given)	9%
CN1C(=O)C(c2ccccc2)CC12CCN(S(C)(=O)=O)CC2 (stereo not given)	-7%
O=C(Cn1nc2c(cc1=O)CCCC2)NC1CCS(=O)(=O)C1 (stereo not given)	-17%
CN(C)c1nc2c(c(=O)[nH]1)CCN(Cc1ccsc1)CC2	20%[5.79 µM]
OC(COc1ccccc1CNCCc1ccccc1)CN1CCSCC1 (stereo not given)	1.6µM*
CCCN1CCC(N2CCC(C(=O)Nc3cccc(-c4cccc(F)c4)c3)CC2)CC1	2.2µM*
Cc1ccc(CNC(=O)c2nnn(Cc3ccc(F)cc3)c2N)cc1	3.2µM*
Cc1ccc(C)c(CN2CCc3nc(N4CCN(C)CC4)[nH]c(=O)c3CC2)c1	9%[5.79 µM]
O=C1N(C2CCOCC2)C[C@H]2CN(Cc3cccc(Cl)c3)CCN12	i
Cc1c(C(=O)OCC2CCCCC2)[nH]c2c1C(=O)CC(c1ccc(F)cc1)C2 (stereo not given)	-13%
Cc1ccc(NC(=O)CN2C(=O)NC(c3ccccc3Cl)C3=C2COC3=O)cc1 (stereo not given)	i
COc1ccc(CN(C)CC2CCN(CCc3ccc(F)cc3)CC2)cc1Cn1cccn1	10µM*
COCCOC1CCOC2(CCN(C(=O)Nc3ccccc3)CC2)C1 (stereo not given)	-23%
CCOc1ccc2c(c1)c(=O)c(C(=O)c1ccc(CC)cc1)cn2CC(=O)Nc1ccccc1OC	-7%
COCCn1ncc(N2CCC(NC(=O)Cc3ccc(F)cc3)CC2)cc1=O	-23%
CCOC(=O)c1c(NC(=O)COc2ccccc2F)sc2c1CCCC2	-12%
CN(C)c1ncnc2sc3c(c12)CCN(Cc1ccc2cc[nH]c2c1)C3	1.3µM*
CNC(=O)C1CCN(C(=O)N2CC(C)Oc3ccc(C)cc32)CC1 (stereo not given)	-7%
COc1cc2c(cc1OCc1ccccc1)NC(=O)C21CCN(C(=O)C2CCC2)CC1	-14%[44.1 µM]
CN(C)c1ccc(-c2nnc([C@H]3CCN(C(=O)CCC(=O)O)C3)o2)cc1	-29%[44.1 µM]
O=C(Cn1ccn2nc3c(c2c1=O)CCCCC3)Nc1ccc2c(c1)OCO2	23%
CCn1c(CN2CCOCC2)nc2cc(NC(=O)c3ccc([N+](=O)[O-])cc3)ccc21	-2%
COc1ccccc1CNC(=O)c1ccc2c(c1)N(Cc1cc(C)ccc1C)C(=O)c1ccccc1S2	2.5µM*
COC(=O)c1ccc2nc(C[C@@H]3C[C@@H](C(C)C)[C@H](CNCc4ccc(NC(C)=O)cc4)C=C3C)[nH]c2c1	-7%
Cc1cc(=O)n(CC(=O)Nc2ccc(Br)cc2)c(N2CCN(c3ccccc3)CC2)n1	-11%
SMILES	Pf Dd2 growth
O=C(NC[C@H]1OC[C@@H](NCc2ccccn2)[C@@H]1O)Nc1ccccc1	-21%[44.1 µM]
O=C(NC1CC1)C1COC2(CCN(C(=O)c3cccc(Cl)c3)CC2)N1C(=O)c1ccc(F)cc1 (stereo not given)	i
CCOc1ccc(C2Cn3nnc(-c4nc(-c5ccc(OC)c(F)c5)no4)c3CO2)cc1 (stereo not given)	i
CCC(Sc1nc2cc3c(cc2c(=O)n1CCCC(=O)NCc1ccc(OC)cc1)OCO3)C(=O)NCCCOC (stereo not given)	i
O=C(c1cnn(Cc2ccccc2)c1)N1CCCn2nc(CO)cc2C1	-12%
CCCCN1C(=O)c2ccccc2C(C(=O)NC(C)C)C12CCCCC2 (stereo not given)	-23%
O=C([C@@H]1C[C@@H](c2ccc(F)cc2)N([S+](=O)([O-])c2cccnc2)C1)N1CCOCC1	-22%[44.1 µM]
Cc1ccc(-n2cc(CN3CCC(CCO)CC3)c(-c3cccc(C)c3)n2)cc1	10µM*
COc1cccc(-c2noc(-c3ccc(-c4cn[nH]c4)nc3)n2)c1OC	-23%
O[C@@H]1CC(CNCc2ccccn2)(COc2cccnc2)C[C@@H]1O (stereo not given in full)	14%
CN(C)C[C@@H]1CN(c2ccncn2)C[C@H]1NC(=O)c1ccsc1	-11%
OCC1(CCCc2ccccc2)CCN(Cc2cccn2-c2nccs2)CC1	10µM*
CCN1c2cc(C(=O)NCc3ccncc3)ccc2C(=O)N2CCCCCC21 (stereo not given)	-14%
C=CCCC(CN1CCCC1)Oc1cc(N2CCOCC2)ncn1 (stereo not given)	-4%
CCOCC(=O)N1[C@@H]2CC[C@H]1CC(NC(=O)c1cnc(C)cn1)C2 (stereo not given in full)	-8%
Cn1c(CN2Cc3[nH]cnc3C[C@H]2C(=O)NCc2ccc(C(F)(F)F)cc2)nc2ccccc21	i
